High-throughput results as filed in PubChem BioAssay.
D1 antag: Antagonist of Human D 1 Dopamine Receptor: qHTS; AID 504652, 2011; D(1A) dopamine receptor (Homo sapiens), P21728; activity change, negative = inhibition, % at 10 µM; HEK293 TREx D1 cells, calcium flux, dopamine EC80; stronger effect = lower value; 3.2% of 360,000 active; in the data active = activity change below about -30%
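Allosteric or orthosteric antagonism assessed as attenuation of the calcium response to EC80 dopamine, added 180 s after compound, in induced HEK293 Trex D1 cells loaded with no-wash calcium dye.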
TRHR agonist: qHTS for Small Molecule Agonists and Allosteric Enhancers of Human TRH Receptor: Primary Screen for Agonists; TRHR cells, calcium flux fluo-8, FDSS agonist mode; activation, % at 2 µM; 0.18% of 360,000 active; AID 493084, 2011
Target sequence (P34981 whole entry, looked up): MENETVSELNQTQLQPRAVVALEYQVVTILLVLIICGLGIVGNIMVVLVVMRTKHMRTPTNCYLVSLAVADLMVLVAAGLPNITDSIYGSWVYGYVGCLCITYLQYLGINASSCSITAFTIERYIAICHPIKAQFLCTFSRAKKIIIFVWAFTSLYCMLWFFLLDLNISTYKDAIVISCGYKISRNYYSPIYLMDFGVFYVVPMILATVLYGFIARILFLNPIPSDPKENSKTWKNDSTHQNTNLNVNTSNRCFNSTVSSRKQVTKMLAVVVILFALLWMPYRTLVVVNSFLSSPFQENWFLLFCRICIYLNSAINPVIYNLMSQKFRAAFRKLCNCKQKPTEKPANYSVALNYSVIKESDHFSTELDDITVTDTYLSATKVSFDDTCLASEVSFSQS
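In this calcium-flux screen, cells bearing human TRHR are dye-loaded with fluo-8, baselined for 10 cycles, then exposed to library compounds; positive kinetic calcium responses during the agonist phase mark hits, with TRH as control.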
D1 PAM: Potentiators of Human D1 Dopamine Receptor: qHTS; D(1A) dopamine receptor (Homo sapiens), P21728; HEK293 TREx D1 cells, calcium flux, dopamine EC20 potentiation; potentiation, % at 10 µM; 0.036% of 360,000 active; AID 504651, 2011; in the data active = potentiation above about 30%
GRP78 ERSR act: qHTS for Inducers of the Endoplasmic Reticulum Stress Response (ERSR) in Human Glioma: qHTS; U87-MG GRP78 promoter luciferase reporter, 16 h; Potency, µM, usual class: activators; 0.02% of 420,000 active; AID 602332, 2012; active = well fitted activation curve with a large enough effect; note: series mostly up to about 76 µM; nearly all actives have a fitted effect of over 35% in size
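Stably transfected U87-MG human glioma cells carrying a GRP78-based luminescent sensor were seeded at 1000 cells/well, pin-dosed with compounds and incubated 16 h. Luciferase reagent was then added, and end-point luminescence was read after 10 min at room temperature.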
TRHR PAM: qHTS for Small Molecule Agonists and Allosteric Enhancers of Human TRH Receptor: Primary Screen for Enhancers; Thyrotropin-releasing hormone receptor (Homo sapiens), P34981; TRHR cells, fluo-8 calcium fluorescence, EC20 TRH enhancement; enhancement, % at 2 µM; 0.66% of 360,000 active; in the data active = enhancement above about 30%
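TRHR-expressing cells loaded with fluo-8 calcium dye were read kinetically (ex 480/em 530) during compound addition, then stimulated with an EC20 of TRH (10 nM final). Enhancement of the Gq-mediated intracellular calcium response was scored.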
D1 ag: Allosteric Agonists of the Human D1 Dopamine Receptor: qHTS. D(1A) dopamine receptor (Homo sapiens), P21728. HEK293 T-REx D1 cells, calcium flux, agonist mode. activation, % at 2 µM. 1% of 360,000 active. AID 504660, 2011
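Inducible HEK293 T-REx D1 cells, force-coupled to calcium signalling, were plated at 4000 cells/well with tetracycline and held overnight at 30 C. After no-wash calcium dye loading, compound-evoked calcium rise over 180 s flagged agonists.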
Numbers stand for hits; ! = a repeat was not active. The list is not random: actives were taken first. Their share in the collection is about 4%. Cut-off read from the data, not from the text of the source, unless noted: active = activation above about 30%; inactive = the rest.

`CCN(CC)S(=O)(=O)c1cc(C(=O)Nc2ccccc2C(=O)O)ccc1OC` gave D1 antag inactive, TRHR agonist inactive, D1 PAM inactive, GRP78 ERSR act inactive, TRHR PAM 39 and D1 ag inactive.
For CC(C)(C)[C@@H]1COC(=O)[C@@H](NC(=O)OCC2c3ccccc3-c3ccccc32)C/C=C\C[C@@H](CC(=O)NCCO)C(=O)N1 the results were GRP78 ERSR act inactive.
`COc1ccccc1CNC(=O)c1cnc2ccccn2c1=O` gave D1 antag inactive, TRHR agonist inactive, D1 PAM inactive, GRP78 ERSR act inactive, TRHR PAM inactive and D1 ag inactive.
Screening Cc1cc(OCc2cc(C(=O)NCCN3CCCCC3CO)no2)cc(C)c1Cl (configuration not stated) returned D1 antag -44, TRHR agonist inactive, D1 PAM inactive, GRP78 ERSR act inactive, TRHR PAM inactive and D1 ag 35.
CCCCCCC[n+]1ccc(/C=C/c2c[nH]c3ccccc23)cc1 was read as GRP78 ERSR act inactive.
For CN(C)c1ccc(/C=C2\CCC/C(=C\c3ccccc3)C2=O)cc1 the results were D1 antag inactive, TRHR agonist inactive, D1 PAM inactive, GRP78 ERSR act inactive, TRHR PAM inactive and D1 ag 91.
O=C(COC(=O)c1cnccn1)Nc1ncc(Cl)cc1Cl was read as D1 antag inactive, TRHR agonist inactive, D1 PAM inactive, GRP78 ERSR act inactive, TRHR PAM inactive and D1 ag inactive.
O=C(CSc1ccc2nc(-c3ccccc3)cn2n1)Nc1ccccc1C(F)(F)F was read as D1 antag -71.1, TRHR agonist inactive, D1 PAM inactive, GRP78 ERSR act inactive, TRHR PAM inactive and D1 ag inactive.
For COc1ccc(-c2nnn(CC(=O)N(c3cccc(O)c3)C(C)C(=O)NC3CCCC3)n2)cc1OC (configuration not stated) the results were D1 antag -32, TRHR agonist inactive, D1 PAM inactive, GRP78 ERSR act inactive, TRHR PAM inactive and D1 ag inactive.
Nc1cnccc1C(=O)O was read as D1 antag inactive, TRHR agonist inactive, D1 PAM inactive, GRP78 ERSR act inactive, TRHR PAM inactive and D1 ag 32.
`CCn1c(-c2ccccc2)c[nH]c1=S` gave D1 antag inactive, TRHR agonist inactive, D1 PAM inactive, GRP78 ERSR act inactive, TRHR PAM inactive and D1 ag inactive.
Screening COc1ccc(OC)c(CNC(=O)c2cc(=O)[nH]c3ccc(S(=O)(=O)N4CCCCC4C)cc23)c1 (configuration not stated) returned D1 antag inactive, TRHR agonist inactive, D1 PAM inactive, GRP78 ERSR act inactive, TRHR PAM inactive and D1 ag inactive.
For CC(C(=O)Nc1ccc(S(=O)(=O)N2CCCC2)cc1)N(C)CC(=O)Nc1cccc(F)c1 (configuration not stated) the results were GRP78 ERSR act inactive.
Screening CCOC(=O)C1=C(C)N=c2s/c(=C\c3ccc(OCC(=O)O)cc3)c(=O)n2C1c1ccccc1 (configuration not stated) returned D1 antag inactive, TRHR agonist inactive, D1 PAM inactive, GRP78 ERSR act inactive, TRHR PAM inactive and D1 ag inactive.
For COc1ccc(C(=O)NC(=S)N(C)C2CCCCC2)cc1 the results were D1 antag -45.5, TRHR agonist inactive, D1 PAM inactive, GRP78 ERSR act inactive, TRHR PAM inactive and D1 ag inactive.
`COc1cc(NC(=O)c2ccco2)c(OC)cc1NC(=O)Nc1ccc(Cl)cc1` gave D1 antag -44.2, TRHR agonist inactive, D1 PAM inactive, GRP78 ERSR act inactive, TRHR PAM inactive and D1 ag inactive.
CCOc1ccc(C(=O)c2nc3c(n2O)CCCCC3)cc1 was read as D1 antag inactive, TRHR agonist inactive, D1 PAM inactive, GRP78 ERSR act inactive, TRHR PAM inactive and D1 ag inactive.
CCn1nc(C)cc1C(=O)OCC(=O)c1ccc(Cl)cc1 was read as D1 antag -63.4, TRHR agonist inactive, D1 PAM inactive, GRP78 ERSR act inactive, TRHR PAM inactive and D1 ag inactive.
For Cc1csc(=O)n1CC(=O)OCC(=O)Nc1cc(S(=O)(=O)N2CCOCC2)ccc1Cl the results were D1 antag inactive, TRHR agonist inactive, D1 PAM inactive, GRP78 ERSR act inactive, TRHR PAM inactive and D1 ag inactive.
Screening COc1ccc(-c2noc(-c3ccc(NCc4ccco4)c([N+](=O)[O-])c3)n2)cc1 returned D1 antag -32, TRHR agonist inactive, D1 PAM inactive, GRP78 ERSR act inactive, TRHR PAM inactive and D1 ag inactive.
`Clc1ccc(/C=N/NC2=Nc3cccc4cccc2c34)cc1` gave D1 antag -33.1, TRHR agonist inactive, D1 PAM inactive, GRP78 ERSR act inactive, TRHR PAM inactive and D1 ag inactive.
`CCC(C(=O)N1CC2(C)CC1CC(C)(C)C2)N1C(=O)c2ccccc2C1=O` (configuration not stated) gave D1 antag inactive, TRHR agonist inactive, D1 PAM inactive, GRP78 ERSR act inactive, TRHR PAM inactive and D1 ag inactive.
For O=[N+]([O-])c1ccc(C(=S)N2CCN(c3ccc(F)cc3)CC2)cc1 the results were D1 antag -33, TRHR agonist inactive, D1 PAM inactive, GRP78 ERSR act inactive, TRHR PAM inactive and D1 ag inactive.
`Cc1ccc2c(c1)sc1nc(=O)n(-c3ccc(Cl)c(Cl)c3)c(=O)n12` gave D1 antag -39.2!, TRHR agonist inactive, D1 PAM inactive, GRP78 ERSR act inactive, TRHR PAM inactive and D1 ag inactive.
For O=C(NCCN1CCOCC1)c1ccccc1Cl the results were D1 antag inactive, TRHR agonist inactive, D1 PAM inactive, GRP78 ERSR act inactive, TRHR PAM inactive and D1 ag inactive.
`CC(C)(O)CCc1c(-c2ccc(O)cc2O)oc2c3c(cc(O)c2c1=O)OC(C)(C)C=C3` gave GRP78 ERSR act inactive.
`COc1ccc(/C(O)=C/c2nc3ccccc3n(-c3ccccc3)c2=O)cc1` gave D1 antag inactive, TRHR agonist inactive, D1 PAM inactive, GRP78 ERSR act inactive, TRHR PAM inactive and D1 ag 39.
`COc1ccc(C2=NN(c3ccc(C=O)cc3)C(c3ccccc3)C2)cc1` (configuration not stated) gave D1 antag inactive, TRHR agonist inactive, D1 PAM inactive, GRP78 ERSR act inactive, TRHR PAM inactive and D1 ag inactive.
